High-throughput results (PubChem)
D3 antag: qHTS of D3 Dopamine Receptor Antagonist: qHTS; D(3) dopamine receptor (Homo sapiens), P35462; D3R cells, DiscoveRx beta-arrestin luminescence, antagonist mode; stronger effect = lower value; max response, negative = inhibition, %; 360,000 compounds, 2.5% hits; in the data active means max response below about -50%; inconclusive means no clear call, values can overlap the other calls
Target sequence (P35462 whole entry, looked up): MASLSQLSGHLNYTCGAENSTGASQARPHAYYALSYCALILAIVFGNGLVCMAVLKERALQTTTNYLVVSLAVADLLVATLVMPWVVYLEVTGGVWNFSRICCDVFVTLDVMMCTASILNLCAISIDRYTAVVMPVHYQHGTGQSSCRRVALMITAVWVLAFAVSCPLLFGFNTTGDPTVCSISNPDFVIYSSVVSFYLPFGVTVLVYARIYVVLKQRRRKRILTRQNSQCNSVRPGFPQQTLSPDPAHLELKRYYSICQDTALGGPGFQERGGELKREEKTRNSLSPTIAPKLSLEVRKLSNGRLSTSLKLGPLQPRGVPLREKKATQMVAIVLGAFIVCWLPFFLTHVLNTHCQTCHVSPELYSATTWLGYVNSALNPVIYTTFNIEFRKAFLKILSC
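Cells plated overnight at 1500 cells/well, then exposed to library compounds with dopamine controls for 90 minutes at 37 degrees C. DiscoveRx reagent added for 30–60 minutes at room temperature; luminescence read, quantitative HTS format.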
DRD3 agonist: qHTS of D3 Dopamine Receptor Agonist: qHTS. D(3) dopamine receptor (Homo sapiens), P35462. 410,000 compounds, 0.58% hits. max activation, %. D3R DiscoveRx beta-arrestin cells, luminescence, 90 min; in the data active means max activation above about 30%
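Agonist mode: compounds and dopamine controls were applied to plated cells for 90 min at 37 degrees C after an overnight attachment at 1500 cells/well. Luminescent read-out followed 30 - 60 minutes at room temperature with DiscoveRx detection reagent.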
TRPML1 blocker: qHTS for Inhibitors of the Human Mucolipin Transient Receptor Potential 1 (TRPML1) | activity change, negative = inhibition, % (no concentration beside the values) | AID 624415, 2012 | Mucolipin-1 (Homo sapiens), Q9GZU1 | 390,000 compounds, 0.02% hits | TRPML1-inducible cells, Ca2+ dye fluorescence, FDSS; stronger effect = lower value; inhibition of EC80 agonist-evoked calcium signal; in the data active means activity change below about -50%; inconclusive means between about -30% and that limit;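 further: stimulus is agonist 54-4 at its EC80 concentration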
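Tet-induced TRPML1-DL cells loaded with Ca8 no-wash calcium dye were read kinetically on FDSS. Compound addition was followed by EC80 agonist 54-4 (4 uM final); inhibition was read over 110 s.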
TRPML1 ag: qHTS for Agonists of the Human Mucolipin Transient Receptor Potential 1 (TRPML1) | Mucolipin-1 (Homo sapiens), Q9GZU1 | TRPML1-expressing cells, Ca2+ dye fluorescence, FDSS | activation, % (no concentration beside the values) | 410,000 compounds, 0.12% hits; in the data active means activation above about 50%; inconclusive means mostly about 30% to 49%
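Tetracycline-induced TRPML1-DL cells are seeded and incubated overnight before loading with a no-wash Ca2+ dye and quencher. Agonist activity is taken from the 110 s fluorescence read following compound pin-transfer on an FDSS, before EC80 54-4 challenge.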
Numbers stand for hits; i = inactive; ? = inconclusive; nt = not tested or not shown. Shown are actives, neighbours in structure and some others; about 2.9% of the full set was active somewhere.

SMILES | D3 antag | DRD3 agonist | TRPML1 blocker | TRPML1 ag
c1ccc(SCCOCCn2cncn2)cc1 | i | i | i | i
COC(=O)/C=C1\SC(=Nc2ccc(Cl)c(Cl)c2)NC1=O | i | i | i | i
COc1ccc(N2CCN(CC(O)COc3ccc(F)cc3)CC2)cc1 (stereo not given) | -66 | i | i | i
O=C(C1CCN(S(=O)(=O)Cc2ccccc2)CC1)N1CCN(c2cccc(C(F)(F)F)c2)CC1 | nt | i | i | i
CSc1cc(C)c(OCC(=O)Nc2ccc(NC(C)=O)cc2)c(C)c1 | -52 | i | i | i
CCCC(c1nnnn1CC1CCCO1)N1CCN(c2ccccc2)CC1 (stereo not given) | i | i | i | i
OCC1(Cc2ccccc2Cl)CCN(C/C=C/c2ccccc2)CC1 | -77.7 | i | i | i
Cc1ccc(C)c(Nc2ncnc3onc(C)c23)c1 | nt | i | i | i
O=C(Nc1nc2ccccc2n1Cc1ccc(Cl)cc1)c1ccco1 | -60.0 | i | i | i
COc1ccc(N2C(=O)C(Cl)=C(Oc3cccc(OC)c3)C2=O)cc1 | -58.3 | i | i | i
CC(O)(c1ccc(F)c(F)c1)c1nc(-c2ccc3ccccc3c2)cs1 (stereo not given) | -56 | i | nt | i
O=C(Nc1ccccc1O)c1cccc(S(=O)(=O)N2CCOCC2)c1 | i | i | i | i
CN1C(=O)/C(=C/c2cc(C(C)(C)C)c(O)c(C(C)(C)C)c2)NC1=S | -58.3 | i | i | i
CCN(CC)CCn1c(NC(=O)c2ccc(C(F)(F)F)cc2)nc2ccccc21 | -54.2 | i | i | i
COc1ccccc1-c1cc(C(F)(F)F)nc(S(=O)(=O)CCCC(=O)NC(C)C)n1 | -67 | i | i | i
CCN(CC)CCOC(=O)c1cccc(Cl)c1 | i | i | i | i
Cc1cn2c(N)c(/C=C3\C=Nc4ccccc43)c(=O)nc2s1 | i | i | i | i
CCc1cnc2ccccc2c1/C=C/c1ccc(N(C)C)cc1 | nt | nt | nt | i
C=CCc1cccc(OC)c1OCCOCCn1ccnc1 | i | i | i | i
O=C1NC(=S)N/C1=C/c1cccc([N+](=O)[O-])c1O | -75 | i | i | i
Cc1cccc(OCc2cc(=O)n3c(-c4ccccc4)csc3n2)c1C | nt | i | i | i
CC(C)Oc1ccc(CNS(=O)(=O)c2ccc3c(c2)C(C)(C)C(=O)N3C)cc1 | nt | i | i | i
COc1cc(C(=O)OCCN2CCCCC2)ccc1O | -57.8 | i | i | i
COc1ccc(-c2nnn(CC(=O)N3CCOCC3)n2)cc1 | -59.7 | i | i | i
OC(COCC1COc2ccccc2O1)CN1CCN(c2ccccc2)CC1 (stereo not given) | i | 33 | i | i
SMILES | D3 antag | DRD3 agonist | TRPML1 blocker | TRPML1 ag
OCCC1CN(C/C(Cl)=C/c2ccccc2)CCN1C1CCCC1 (stereo not given) | i | i | i | i
COc1ccc(C(=O)Nc2nc3c(s2)CCc2cc(OC)ccc2-3)cc1 | nt | i | i | i
CN(C)C(CNC(=O)c1ccc(Br)cc1)c1ccco1 (stereo not given) | -63 | i | i | i
CCc1ccc(NC(=O)N2CC(C)Oc3ccc(C)cc32)cc1 (stereo not given) | nt | i | i | i
CCOc1cc(C(=S)N2CCCC2)ccc1OCC(=O)Nc1c(C)cc(C)cc1C | -55 | i | i | i
N#Cc1c([N+](=O)[O-])cc([N+](=O)[O-])cc1S(=O)(=O)Cc1ccccc1 | -102.3 | i | i | i
CC1CS(=O)(=O)CCN1/N=C/c1ccc([N+](=O)[O-])o1 (stereo not given) | nt | i | nt | nt
O=S(=O)(c1cccc(Cl)c1)N1CCN(c2nc(-c3cccs3)nc3ccccc23)CC1 | nt | nt | nt | i
C=CCNCCOc1cccc(Br)c1 | -76 | i | i | i
COc1cccc(CNC(=O)CCc2c(C)nc3c4c(C)cc(C)nc4nn3c2C)c1 | nt | i | i | i
